# Screens: PubChem, National Center for Advancing Translational Sciences (NCATS)
# Shiga toxin inh = Shiga toxin inhibition; inhibition, % at 38.7 µM; 290,000 tested, 9.2% active; Vero cells, Shiga toxin protein synthesis inhibition reporter; AID 2315; in the data active means inhibition mostly above about 28%, no sharp cut-off; inactive means mostly below about 43%; further: 0% is about no effect
# Cycloheximide cs = affects cycloheximide protein synthesis inhibition readout, counter-screen. cell reporter, cycloheximide protein synthesis inhibition counterscreen. max response, %. 300,000 tested, 12% active. AID 2314; in the data active means max response mostly above about 13%, no sharp cut-off; inactive means mostly below about 14%; further: read at 38.3 µM for the half of the compounds with a filed dose; 0% is about no effect
# FMDV inh = antivirals against foot and mouth disease virus; 410,000 tested, 1.2% active; Potency, µM (doses to about 57.9 µM), for inactives: at the highest dose activity change, negative = inhibition, usual class: inhibitors; FMDV antiviral cell-based qHTS; calls by dose curve; tested in HEK293T cells; further: read-out not given here; potency means the concentration at half of the fitted maximal effect; on the % scale 0 is the no-effect control and ±100 the full control effect; nearly all actives have a fitted effect of over 45% in size
# Sm TGR inh = blocks Schistosoma mansoni thioredoxin glutathione reductase; Potency, µM (series often up to 114 µM), without a hit: at the highest dose activity change, negative = inhibition, usual class: inhibitors; Q962Y6; purified TGR, DTNB reduction, TNB absorbance 405 nm; 360,000 tested, 3% active; active means well fitted inhibition curve with a large enough effect; inconclusive means small, poorly fitted or top-dose-only effect; inactive means no such curve, though single readings can be large or run the other way; further: potency means the concentration at half of the fitted maximal effect; on the % scale 0 is the no-effect control and ±100 the full control effect; nearly all actives have a fitted effect of over 60% in size
#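 TGR 20 nM + NADPH 100 uM (dispensed conc.), cpd preinc 15 min RT; start with NADPH (500 uM addition) then DTNB (15 mM addition). Kinetic TNB absorbance, 405 nm filter. Four-parameter Hill fit across titration.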
# An asterisk follows results filed as active; ? = inconclusive; nt = no result shown. The list is not random: actives were taken first. Their share in the collection is about 12%.
SMILES,Shiga toxin inh,Cycloheximide cs,FMDV inh,Sm TGR inh
CCN(C(=O)c1ccco1)c1nc(-c2ccc(OC)cc2)cs1,58.7,41.3*,58.1%,21.4%
Cc1ccc(NC(=O)N2CC3CCCN3c3ccccc32)cc1C (stereo not given),nt,nt,-17.3%,-11.6%
Cc1ccc(S(=O)(=O)N2CCCC(C(=O)Nc3ccc(NC(=O)c4ccccn4)cc3)C2)cc1 (stereo not given),19.9,9.1*,44.4%,1.2%
CC(C)C(C)NC(=O)CSc1nc2scc(-c3ccco3)c2c(=O)n1-c1ccccc1 (stereo not given),11.4,-3.6,0.0%,25.1µM*
O=C(O)c1cc(NN=Nc2ccc(Br)cc2)cc([N+](=O)[O-])c1,6.3,6.3,0.7%,3.9%
COc1ccc(-c2c(C)nn3c(N4CCN(c5ccccc5)CC4)cc(C)nc23)cc1OC,nt,nt,-16.9%,-7.1%
COC(=O)c1cccc(NC(=O)C2COc3ccccc3O2)c1 (stereo not given),66.0*,32.9*,43.7%,4.7%
COc1ccc(CNC(=O)CN2C(=O)CCCc3ccccc32)cc1,nt,nt,11.9%,4.2%
COc1ccc(/C=C2\SC(=S)N(CCC(=O)NCCCn3ccnc3)C2=O)cc1,15.9,17.9*,38.9%,15.8%
CCc1ccc(OCC(=O)Nc2ncn[nH]2)c(Br)c1,nt,nt,-16.5%,-0.7%
C=C(C)CNC(=S)Nc1cccc(N)n1,-4.2,-2.0,7.5%,2.82µM*
CO/N=C/C(c1ccc(Cl)nc1)S(=O)(=O)c1ccccc1 (stereo not given),-9.7,-3.9,-9.6%,22.4µM*
N[C@@H]1CCN(O)C1=O,0.7,-8.6,-6.5%,nt
O=C(COc1ccccc1)Nc1cccc(-c2nc3ccccc3[nH]2)c1,39.0,22.1*,1.5%,11.1%
Cc1ccc(NC(=O)c2nc(S(C)(=O)=O)ncc2N(Cc2ccccc2)Cc2ccco2)c(C)c1,nt,nt,-22.6%,-1.4%
CC1CCCN(C(=S)NCCc2ccccc2)C1 (stereo not given),53.6*,25.9*,3.4%,-27.4%
CC(C)c1ccc(N=C2NN=C(c3cccs3)CS2)cc1,86.8*,40.8*,34.7%,3.6%
O=C(CNC(=O)N1CC(=O)Nc2ccccc21)NCc1ccccc1,-13.2,-3.2,-9.1%,-12.3%
CC(=O)c1cccc(NS(=O)(=O)c2cc3c(cc2C)n(C)c(=O)c(=O)n3C)c1,nt,nt,7.3%,-2.7%
CC(C(=O)OCc1nnc(-c2ccccc2)o1)N1C(=O)C2CCCCC2C1=O (stereo not given),69.6*,37.2*,50.2%,-3.2%
COC(=O)c1c(-c2cccc(C)c2)csc1NC(=O)C1CCCO1 (stereo not given),14.9,27.3*,-15.0%,-12.7%
O=C(N/N=C/c1cn(-c2ccccc2)nc1-c1cc2ccccc2o1)c1ccccc1Br,99.8*,66.0*,0.0%,-0.4%
Cc1cccc(C)c1NC(=S)NC(=O)CCc1ccccc1,0.9,-2.1,-19.3%,?
Cc1ccc(C(=O)NCC(c2ccco2)S(=O)(=O)c2cccs2)cc1C (stereo not given),nt,nt,-2.2%,?
Cc1cccc(-c2nc(CNC(=O)c3ccco3)cs2)c1,106.2*,41.8*,18.7%,-12.6%
SMILES,Shiga toxin inh,Cycloheximide cs,FMDV inh,Sm TGR inh
CNC(=S)N/N=C/c1ccc(-c2cccc(C(=O)O)c2)o1,111.8*,61.4*,14.0%,-32.9%
CCN(C(=O)COC(=O)c1cccnc1Nc1cccc(C(F)(F)F)c1)C1CCS(=O)(=O)C1 (stereo not given),50.8*,41.9*,-24.6%,8.1%
CCOC(=O)c1sc(=NC(=O)c2cccc(C)c2)n(C)c1C,122.9*,24.4*,72.7%,0.5%
N#C/C(=C/c1ccc(N2CCCCC2)o1)C(=O)Nc1ccc(Cl)cc1,75.6*,34.5*,48.2%,?
CC(C)=CC(=O)OCC(=O)Nc1ccc(Cl)cc1,41.4*,23.5*,-14.0%,-5.3%
CCC(C)NC(=O)Cn1ncc2c(C)n(Cc3ccc(F)cc3)c(C)c2c1=O (stereo not given),nt,nt,4.1%,-0.7%
Cc1oc2ccc(O)c(CN3CCN(Cc4ccccc4)CC3)c2c1C(=O)Nc1cccc(Cl)c1C,nt,nt,?,10.1%
COc1ccc(CCNc2oc(COc3ccccc3)nc2C#N)cc1,20.3,12.9,-21.6%,-27.4%
Cc1csc(NC(=O)CN2C(=O)c3ccccc3S2(=O)=O)n1,-23.5,-1.6,-17.4%,2.9%
COc1cc(C=CC(=O)c2cc(OC)c(OC)c(OC)c2)cc(OC)c1OC,nt,nt,12.6µM*,nt
O=C(CSc1nc2c([nH]c3ccccc32)c(=O)n1-c1ccccc1)N1CCCc2ccccc21,nt,nt,1.2%,-28.4%
C/C(=N\NC(=O)c1ccc(O)cc1)c1cc2ccccc2o1,58.8*,28.8*,49.4%,-17.1%
CN(C)CCCN(C(=O)c1ccc([N+](=O)[O-])o1)c1nc2cc3c(cc2s1)OCO3,59.6*,55.0*,0.0%,-20.3%
COc1ccc2[nH]c(=O)c(CNc3ccccc3OC)cc2c1,4.6,10.7,?,17.8µM*
O=C(N/N=C/C(Br)=C/c1ccccc1)NC1CCCCC1,96.6*,49.8*,29.1%,?
CCOC(=O)c1ccccc1NC(=O)c1cc2c(s1)-c1ccccc1SC2,nt,nt,-20.7%,-0.2%
CCOC(=O)c1cc(-c2ccc(F)cc2)n(CCC(=O)NC2CCC(C)CC2)c1C (stereo not given),nt,nt,-15.7%,1.9%
CSCc1ccc(C(=O)Nc2cccc(C)c2C)cc1,21.4,48.6*,15.4%,-6.9%
COc1cccc(NC(=O)c2ccc(-c3nc(COc4ccccc4)c(C)o3)cc2)c1,nt,nt,?,6.2%
CC(C)N=C1NN=C(c2cccs2)CS1,54.3*,34.6*,17.0%,0.2%
Cc1cc(NC(=O)c2ccc(F)cc2)ccc1-c1cc2ccccc2oc1=O,nt,nt,-4.8%,10.7%
Cc1cccc(N2CCN(C(=O)CS(=O)(=O)Cc3nc(-c4ccccc4C)oc3C)CC2C)c1 (stereo not given),nt,nt,?,5.7%
COC(=O)c1cc(NC(=O)c2ccc(OC)cc2)c(=O)oc1C,25.2,17.4,28.3%,-9.1%
COc1ccc(NC(=O)CSc2nncn2C)cc1,15.9,25.1*,7.7%,4.6%
CCC1CN(CC(=O)NCc2ccc3c(c2)OCO3)Cc2ccc(Cl)cc2O1 (stereo not given),nt,nt,-5.1%,nt
SMILES,Shiga toxin inh,Cycloheximide cs,FMDV inh,Sm TGR inh
COc1ccc(NC(=O)CCn2cnc3onc(-c4ccc(F)cc4)c3c2=O)cc1OC,nt,nt,10µM*,-19.8%
CCc1cccc(NC(=O)CN(C)S(=O)(=O)c2cccc3nsnc23)c1,-3.2,-1.8,0.0%,-18.9%
Cc1ccc(O)c(Nc2c3ccccc3nc3ccccc23)c1,33.4*,20.9*,?,?
COc1ccc(CNC(=O)CSc2nc3cccnc3s2)cc1,17.5,15.0*,25.6%,0.1%
Cc1ccc(S(=O)(=O)/N=C2\C=C(NS(=O)(=O)c3ccccc3)C(=O)c3ccccc32)cc1,nt,nt,20.4%,nt
CC1CCN(C(=O)c2ccc(-c3ccccc3Cl)o2)CC1,nt,nt,2.1%,?
COc1ccc(S(=O)(=O)c2cnc(SCC(=O)Nc3cc(F)ccc3C)[nH]c2=O)cc1Cl,nt,nt,-11.7%,4.8%
